# Measurements reported in PubChem BioAssay (Tox21).
# Results filed as inconclusive are left out. Entries that show only a call come without a potency. Activity calls are given as the source filed them. Unless noted, calls come from the whole dose curve; as a rule, active = well fitted curve in the direction sought with a large enough effect in the repeat runs; inconclusive = weak or mixed curves; inactive = no such curve, though single readings can be large; an effect the other way counts as inactive or inconclusive.
# Target: Retinoic acid receptor RXR-alpha (Homo sapiens) (UniProt P19793)
# Experiment: qHTS assay to identify small molecule agonists of the RXR signaling pathway (AID 1159527; calls by dose curve; note: nearly all actives have a fitted effect of over 35% in size)
# Settings: HEK293T RXRa-UAS-bla, beta-lactamase ratio, 16 h; series mostly up to 76.8 µM
# Procedure, shortened: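 Agonist-mode beta-lactamase reporter assay: HEK 293T RXR-alpha-UAS-bla cells treated 16 hr at 37 C with compounds, 9-cis retinoic acid as positive control. LiveBLAzer FRET substrate, 405 nm excitation, 460/530 nm emission.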
# Chain of Retinoic acid receptor RXR-alpha (Homo sapiens) (P19793 whole entry, looked up): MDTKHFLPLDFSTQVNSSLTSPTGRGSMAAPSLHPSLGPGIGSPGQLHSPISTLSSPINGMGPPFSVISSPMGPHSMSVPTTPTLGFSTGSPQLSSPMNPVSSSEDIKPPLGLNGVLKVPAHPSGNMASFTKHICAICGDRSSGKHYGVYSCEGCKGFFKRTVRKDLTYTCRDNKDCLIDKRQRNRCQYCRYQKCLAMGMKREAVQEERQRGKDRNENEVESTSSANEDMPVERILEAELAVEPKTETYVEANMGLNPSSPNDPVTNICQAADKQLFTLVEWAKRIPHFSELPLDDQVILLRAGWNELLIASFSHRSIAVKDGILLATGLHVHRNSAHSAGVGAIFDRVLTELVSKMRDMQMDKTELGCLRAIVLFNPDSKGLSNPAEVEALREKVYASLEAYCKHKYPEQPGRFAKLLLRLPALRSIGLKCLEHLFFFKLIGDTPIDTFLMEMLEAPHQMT
SMILES,Potency,activation
CCCCCCCCCC(C)=O,inactive,–
CC1(C)S[C@@H]2[C@H](N=CN3CCCCCC3)C(=O)N2[C@H]1C(=O)O,inactive,–
COP(=O)(OC)OC(c1ccc(Cl)cc1)P(=O)(OC)OC (centres undefined),inactive,–
CCOC(=O)CC(=O)c1ccccc1,inactive,–
CCO[Si](CCCS)(OCC)OCC,inactive,–
CCCCC(CC)COCCO (centres undefined),inactive,–
C=COCCOCCOCCOC=C,inactive,–
Oc1ccccc1-c1nnco1,inactive,–
CC(CO)c1ccccc1 (centres undefined),inactive,–
C=C1CC/C=C(\C)CC[C@@H]2[C@@H]1CC2(C)C,inactive,–
O=C(O)Cc1ccc(Cl)cc1Cl,inactive,–
CCCCCCCC/C=C\CCCCCCCC(=O)OCCCC,–,2.43% [at 15.8 µM] (inactive)
NS(=O)(=O)c1cc2c(cc1Cl)CN(C1CCCCC1)C2=O,inactive,–
CC(=O)c1sc(C)nc1C,inactive,–
COc1cc2c(cc1OC)C(=O)CC2,inactive,–
CCCCCCOC(=O)CC,inactive,–
Cc1cc(Cl)c(C)cc1Cl,inactive,–
CC(C)(C)OC(=O)c1ccc(O)cc1,inactive,–
COC(=O)C1CC(=O)C(C(=O)OC)CC1=O (centres undefined),–,10.5% [at 6.98 µM] (inactive)

SMILES,Potency,activation
N#Cc1ccc(C(=O)O)cc1,inactive,–
CC(C)CC(C)CC(C)CC(C)COC(=O)c1ccccc1C(=O)OCC(C)CC(C)CC(C)CC(C)C (centres undefined),inactive,–
CCCOC(OCCC)OCCC,inactive,–
O=C(c1ccc(O)cc1)c1ccc(O)c(O)c1O,inactive,–
C=C(C)C(=O)OCC(C)(C)COC(=O)C(=C)C,inactive,–
CC(CC=O)CCCC(C)(C)O (centres undefined),inactive,–
CC(C)c1ccc2cc(C(C)C)ccc2c1,inactive,–
O=C(O)c1cc(Br)c(O)c(Br)c1,inactive,–
Cc1cccc(OCC(O)CNC(C)(C)C)c1C (centres undefined),inactive,–
CCCCCCCCCCCCCC,inactive,–
O=C1CCCC(=O)O1,inactive,–
NNc1nnc(NN)c2ccccc12,inactive,–
CCCCOCCOC(=O)COc1nc(Cl)c(Cl)cc1Cl,inactive,–
CCc1ccc(C=O)cc1,inactive,–
COc1ccc(Br)c(C)c1,inactive,–
C=CCCCCCCCCCCCC,inactive,–
CCOC(=O)/C=C/c1ccccc1,inactive,–
OC[C@H](Cc1cccc(O)c1)[C@H](CO)Cc1cccc(O)c1,inactive,–
COCCc1ccc(OCC2CO2)cc1 (centres undefined),inactive,–

# Tested on: not listed separately
# Experiment: qHTS assay to identify small molecule agonists of the RXR signaling pathway - cell viability counter screen (AID 1159529); note: nearly all actives have a fitted effect of over 50% in size
# Settings: RXR-alpha-bla HEK293T viability, CellTiter-Glo, 16 h; series mostly up to 76.8 µM
# Procedure, shortened: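 CellTiter-Glo luminescence gave viability in the wells also read for beta-lactamase. Cells (RXR-alpha-UAS-bla HEK 293T, 2% charcoal-stripped FBS medium) had 5 hr plating, then 16 hr compound exposure at 37 C; tetraoctyl ammonium bromide served as positive control.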
SMILES,outcome,"activity change, negative = cytotoxicity"
CCCCCCCCCC(C)=O,inactive,–
CC1(C)S[C@@H]2[C@H](N=CN3CCCCCC3)C(=O)N2[C@H]1C(=O)O,inactive,–
COP(=O)(OC)OC(c1ccc(Cl)cc1)P(=O)(OC)OC (centres undefined),inactive,–
CCOC(=O)CC(=O)c1ccccc1,inactive,–
CCO[Si](CCCS)(OCC)OCC,inactive,–
CCCCC(CC)COCCO (centres undefined),inactive,–
C=COCCOCCOCCOC=C,inactive,–
Oc1ccccc1-c1nnco1,inactive,–
CC(CO)c1ccccc1 (centres undefined),inactive,–
C=C1CC/C=C(\C)CC[C@@H]2[C@@H]1CC2(C)C,inactive,–
O=C(O)Cc1ccc(Cl)cc1Cl,inactive,–
CCCCCCCC/C=C\CCCCCCCC(=O)OCCCC,–,1.56% [at 15.8 µM] (inactive)
NS(=O)(=O)c1cc2c(cc1Cl)CN(C1CCCCC1)C2=O,inactive,–
CC(=O)c1sc(C)nc1C,inactive,–
COc1cc2c(cc1OC)C(=O)CC2,inactive,–
CCCCCCOC(=O)CC,inactive,–
Cc1cc(Cl)c(C)cc1Cl,inactive,–
CC(C)(C)OC(=O)c1ccc(O)cc1,inactive,–
COC(=O)C1CC(=O)C(C(=O)OC)CC1=O (centres undefined),–,8.97% [at 6.97 µM] (inactive)

SMILES,outcome,"activity change, negative = cytotoxicity"
N#Cc1ccc(C(=O)O)cc1,inactive,–
CC(C)CC(C)CC(C)CC(C)COC(=O)c1ccccc1C(=O)OCC(C)CC(C)CC(C)CC(C)C (centres undefined),inactive,–
CCCOC(OCCC)OCCC,inactive,–
O=C(c1ccc(O)cc1)c1ccc(O)c(O)c1O,inactive,–
C=C(C)C(=O)OCC(C)(C)COC(=O)C(=C)C,inactive,–
CC(CC=O)CCCC(C)(C)O (centres undefined),inactive,–
CC(C)c1ccc2cc(C(C)C)ccc2c1,inactive,–
O=C(O)c1cc(Br)c(O)c(Br)c1,inactive,–
Cc1cccc(OCC(O)CNC(C)(C)C)c1C (centres undefined),inactive,–
CCCCCCCCCCCCCC,inactive,–
O=C1CCCC(=O)O1,inactive,–
NNc1nnc(NN)c2ccccc12,inactive,–
CCCCOCCOC(=O)COc1nc(Cl)c(Cl)cc1Cl,inactive,–
CCc1ccc(C=O)cc1,inactive,–
COc1ccc(Br)c(C)c1,inactive,–
C=CCCCCCCCCCCCC,inactive,–
CCOC(=O)/C=C/c1ccccc1,inactive,–
OC[C@H](Cc1cccc(O)c1)[C@H](CO)Cc1cccc(O)c1,inactive,–
COCCc1ccc(OCC2CO2)cc1 (centres undefined),inactive,–

# Tested on: not listed separately
# Experiment: qHTS assay to identify small molecule antagonists of the retinoid acid receptor (RAR) signaling pathway - cell viability counter screen (AID 1159551); note: nearly all actives have a fitted effect of over 35% in size
# Settings: C3RL4 cells viability, ATP luminescence (CellTiter-Glo), 6 h; series mostly up to 92.4 µM
# Procedure, shortened: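 Seed C3RL4 cells; next day add compound, then retinol to 1 uM final; incubate 6 h at 37 C; add CellTiter-Glo; read luminescence after 30 min at RT.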
SMILES,outcome,"activity change, negative = cytotoxicity"
CCCCCCCCCC(C)=O,inactive,–
CC1(C)S[C@@H]2[C@H](N=CN3CCCCCC3)C(=O)N2[C@H]1C(=O)O,inactive,–
COP(=O)(OC)OC(c1ccc(Cl)cc1)P(=O)(OC)OC (centres undefined),inactive,–
CCOC(=O)CC(=O)c1ccccc1,inactive,–
CCO[Si](CCCS)(OCC)OCC,inactive,–
CCCCC(CC)COCCO (centres undefined),inactive,–
C=COCCOCCOCCOC=C,inactive,–
Oc1ccccc1-c1nnco1,inactive,–
CC(CO)c1ccccc1 (centres undefined),inactive,–
C=C1CC/C=C(\C)CC[C@@H]2[C@@H]1CC2(C)C,inactive,–
O=C(O)Cc1ccc(Cl)cc1Cl,inactive,–
CCCCCCCC/C=C\CCCCCCCC(=O)OCCCC,–,-0.376% [at 19 µM] (inactive)
NS(=O)(=O)c1cc2c(cc1Cl)CN(C1CCCCC1)C2=O,inactive,–
CC(=O)c1sc(C)nc1C,inactive,–
COc1cc2c(cc1OC)C(=O)CC2,inactive,–
CCCCCCOC(=O)CC,inactive,–
Cc1cc(Cl)c(C)cc1Cl,inactive,–
CC(C)(C)OC(=O)c1ccc(O)cc1,inactive,–
COC(=O)C1CC(=O)C(C(=O)OC)CC1=O (centres undefined),–,3.23% [at 8.39 µM] (inactive)

SMILES,outcome,"activity change, negative = cytotoxicity"
N#Cc1ccc(C(=O)O)cc1,inactive,–
CC(C)CC(C)CC(C)CC(C)COC(=O)c1ccccc1C(=O)OCC(C)CC(C)CC(C)CC(C)C (centres undefined),inactive,–
CCCOC(OCCC)OCCC,inactive,–
O=C(c1ccc(O)cc1)c1ccc(O)c(O)c1O,inactive,–
C=C(C)C(=O)OCC(C)(C)COC(=O)C(=C)C,inactive,–
CC(CC=O)CCCC(C)(C)O (centres undefined),inactive,–
CC(C)c1ccc2cc(C(C)C)ccc2c1,inactive,–
O=C(O)c1cc(Br)c(O)c(Br)c1,inactive,–
Cc1cccc(OCC(O)CNC(C)(C)C)c1C (centres undefined),inactive,–
CCCCCCCCCCCCCC,inactive,–
O=C1CCCC(=O)O1,inactive,–
NNc1nnc(NN)c2ccccc12,inactive,–
CCCCOCCOC(=O)COc1nc(Cl)c(Cl)cc1Cl,inactive,–
CCc1ccc(C=O)cc1,inactive,–
COc1ccc(Br)c(C)c1,inactive,–
C=CCCCCCCCCCCCC,inactive,–
CCOC(=O)/C=C/c1ccccc1,inactive,–
OC[C@H](Cc1cccc(O)c1)[C@H](CO)Cc1cccc(O)c1,inactive,–
COCCc1ccc(OCC2CO2)cc1 (centres undefined),inactive,–
